# Experimental data taken from PubChem BioAssay AID770 (SRMLSC, 2007).
# Screen size: about 3,300 compounds; fewer than 10 were called active.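 How the source made its calls: active means growth inhibition above 90% in viable cell count at a single dose; inactive means growth inhibition below 90%.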 A selection follows.
# Assay: HT29 colon tumor cell growth inhibition, primary screen, imaging, high content imaging, 24 h, CellTiter-Glo (AID 770);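 on condensed nuclei: share of cells whose nuclear area falls below control median minus 1.5 SD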
# Conditions: HT29 cell number by imaging, at 10 µM, stronger effect = higher value; for condensed nuclei: measured here: percent cells with condensed nuclei
# [1] = measured here: ATP CellTiter-Glo viability
SMILES,growth inhibition,growth inhibition [1] [%],condensed nuclei [%]
CC(C)OC(=O)CC1=NC(=O)CS1,-22% (inactive),-8.97,3.69
Cc1cc(OCC(=O)Nc2ccc3oc(-c4ccncc4)nc3c2)ccc1Cl,-2.56% (inactive),-0.21,2.42
N#CCSc1nc2c(cc1C#N)CCCCCC2,27.6% (inactive),16.5,3.85
CCOc1cc(C2Nc3ccccc3C(=O)N2c2ccccc2OC)ccc1O (stereo not given),1.14% (inactive),-2.4,1.12
CCOC(=O)C1CCCN(c2nc3ccccc3nc2C(C#N)C(=O)OCCOC)C1 (stereo not given),49.2% (inactive),70,9.83
Cn1c(NCC(O)c2ccccc2)nc2c1c(=O)n(Cc1ccc(Cl)c(Cl)c1)c(=O)n2C (stereo not given),46.1% (inactive),22.7,1.95
CC1(C)NC(=O)N(CC(O)COc2cc3ccccc3cc2C(=O)N2CCCCC2)C1=O (stereo not given),23.3% (inactive),-6.38,4.21
COc1cccc2c1C(=O)c1c(O)c3c(c(O)c1C2=O)C[C@@](O)(C(=O)CO)C[C@@H]3O[C@H]1C[C@H](N)[C@H](O)[C@H](C)O1,84.2% (inactive),0,0
Cc1cc(C)nc(NC2=NCC(=O)N2c2ccccc2)n1,-50.8% (inactive),-10.6,3.13
O=C(C/C(=N/O)c1ccccc1O)C(F)F,-0.96% (inactive),-14.3,1.25
Cc1ccc(CNc2oc(COc3ccccc3Cl)nc2C#N)cc1,-7.99% (inactive),-1.41,4.34
CCCCSc1nnc(-c2ccc(NC(C)=O)cc2)n1C,14.5% (inactive),6.32,2.33
Cc1ccc(C2C(C(=O)c3cc4ccccc4o3)=C(O)C(=O)N2CCN(C)C)o1 (stereo not given),-17.9% (inactive),-1.01,2.37
O=C(NCCN1CCCCC1)c1ccc(=O)oc1,-6.93% (inactive),-12.9,2.43
C=CCc1c(C)nc(SCCC)[nH]c1=O,-39.5% (inactive),9.14,4.83
COc1ccc(-c2onc(C)c2-c2ccccc2)c(O)c1,25.2% (inactive),-2.05,4.31
Cc1cccn2c(=O)c(/C=C(\C#N)S(=O)(=O)c3ccccc3)c(N3CCN(C)CC3)nc12,5.64% (inactive),13.3,3.93
COc1ccc(C=NCCC2(O)CC(C)N(C)CC2C)cc1 (stereo not given),22.1% (inactive),-0.31,3.27
Cc1ccc(Oc2nc3c(c(=O)n(Cc4ccccc4F)c(=O)n3C)n2C)cc1,1.1% (inactive),5.27,1.09
C1CCC(C(CC2CCCCN2)C2CCCCC2)CC1 (stereo not given),99.3% (active),97.5,30.1
CCCCCCOc1ccc(C(=O)n2cnc(N)n2)cc1,-1.14% (inactive),-15.8,1.48
COC(=O)CSc1nnc(C)c(=O)[nH]1,-50.8% (inactive),-8.35,0.97
COc1cc(C2C(C(=O)c3ccc(C)o3)=C(O)C(=O)N2c2cc(C)on2)cc(OC)c1OC (stereo not given),-22% (inactive),-13.1,3.21
Cc1c(C)c2cc(Cl)c(O)c(CN3CCCC(C)C3)c2oc1=O (stereo not given),25.4% (inactive),-6.25,3.35
CC1(C)Cc2c(c(N3CCOCC3)nc3sc(C#N)c(N)c23)CS1,16.1% (inactive),12.8,14

SMILES,growth inhibition,growth inhibition [1] [%],condensed nuclei [%]
Cc1c(/C(O)=C2\C(=O)C(=O)N(CCN(C)C)C2c2cccnc2)cnn1-c1ccccc1 (stereo not given),65.4% (inactive),24.8,7.5
COc1ccc(C2C(C(C)=O)=C(O)C(=O)N2c2nccs2)cc1OC (stereo not given),6.29% (inactive),-2.95,3.31
Cc1ccc(N2CN=c3s/c(=C\c4cccnc4)c(=O)n3C2)cc1,8.42% (inactive),6.47,1.92
COc1ccc(C2Nc3ccccc3C(=O)N2Cc2ccco2)cc1CN1C(=O)c2ccccc2C1=O (stereo not given),-35.2% (inactive),-9.9,3.89
CSc1nc(N2CCCC2)c2c(c1C#N)CC(C)(C)OC2,-22.4% (inactive),-13.8,2.73
CCOC(=O)N1CCN(c2ncnc3c2cnn3-c2ccc(OC)cc2)CC1,17% (inactive),5.78,3.96
O=C(OCCCN1CCCC1)C1(c2ccccc2)CCCC1,3.8% (inactive),4.75,5.7
Nc1c2c(nc3ccccc13)N(c1ccccc1)CC2,-26.1% (inactive),-9.66,3.19
Cc1cc(C)n(Cc2cc(C)c(Cn3nc(C)cc3C)cc2C)n1,-26.1% (inactive),-2.81,2.58
CCOC(=O)C(NC=O)(NC(C)(C)C)C(=O)OCC,-28.5% (inactive),-6.54,2.61
CC1(C)CC(=O)C2=C(C1)N(Cc1ccco1)C(=O)C2(O)C(F)(F)F (stereo not given),11% (inactive),-21.1,2.44
CCOP(=O)(c1ccccc1)C1(C#N)CCCC1 (stereo not given),-30.7% (inactive),-12.2,4.43
CN1CCN(CCCN2c3ccccc3Sc3ccc(C(F)(F)F)cc32)CC1,95.6% (active),87.9,15.7
CCCOc1ccc(C2NC(=O)NC2=O)cc1 (stereo not given),10.6% (inactive),-11.9,16
Nc1nonc1-c1noc(N2CCOCC2)n1,-12.5% (inactive),-12.3,1.72
N#CC1=C(SCC(=O)c2ccccc2)NC2=C(C(=O)CCC2)C1c1ccco1 (stereo not given),77% (inactive),12.5,20.4
Cc1ccc(N(CN2C(=O)NC(C)(C)C2=O)CN2C(=O)NC(C)(C)C2=O)cc1,24.1% (inactive),-7.36,3.39
CN(C)C(=O)COn1c(SCC(=O)N(C)C)nc2ccccc2c1=O,100% (active),-74.5,7.94
O=C(c1cccc2ccccc12)N1CCC(N2CCN(c3ccccc3)CC2)CC1,-27.1% (inactive),-18.2,3.56
Cc1cccc(C)c1OCC(O)CNS(=O)(=O)c1ccccc1C(=O)N1CCOCC1 (stereo not given),-11.9% (inactive),-0.31,3.46
COc1ccc(C(=O)OC(C)CN2CCN(C)CC2)cc1OC (stereo not given),28.2% (inactive),1.58,5.84
CC(C)CC(C(=O)O)C(C)CC(=O)Nc1ccn(-c2ccccc2)n1 (stereo not given),23.8% (inactive),-0.54,6.12
COC(=O)c1ccc(C2/C(=C(/O)c3ccc(OC)cc3)C(=O)C(=O)N2c2cc(C)on2)cc1 (stereo not given),8.36% (inactive),6.44,3.44
Cc1ccc(C(=O)C2=C(O)C(=O)N(CCN3CCOCC3)C2c2ccccn2)o1 (stereo not given),20.8% (inactive),0.76,4.96
CC1CCc2cc(F)cc3c(O)c(C(=O)NCC4CCCO4)c(=O)n1c23 (stereo not given),12.1% (inactive),11.9,2.11

SMILES,growth inhibition,growth inhibition [1] [%],condensed nuclei [%]
N#CC(C(=O)NC1CC1)c1nc2ccccc2nc1N1CCN(C/C=C/c2ccccc2)CC1 (stereo not given),-33.2% (inactive),-7.38,1.95
Oc1oc(-c2ccccc2)nc1C=NCc1ccncc1,2.2% (inactive),-2.06,3.2
CCOc1nc(SCCOc2ccc(C)cc2)nc(N(C)C)n1,-2.97% (inactive),-13.9,2.83
COc1ccc(OC)c(N=C(C)C2=C(O)COC2=O)c1,23.1% (inactive),7.81,1.86
CN1CCN(/C=N/c2sc3c(c2C#N)CCCCC3)CC1,45.9% (inactive),15.9,4.6
COc1nc(NS(=O)(=O)c2ccc(C)cc2)nc(C)c1Cl,9.89% (inactive),-6.08,2.47
O=C1NCC(COCC2CC=CCC2)O1 (stereo not given),12.9% (inactive),-2.87,2.4
CNC(=O)CC(C(=O)O)c1ccc(OC(C)C)cc1 (stereo not given),14% (inactive),5.18,2.97
CCOc1ccc(-n2c(SCc3ccc(C#N)cc3)nnc2-c2cccnc2)cc1,17.1% (inactive),-9.28,4.78
CCOC(=O)C1CCN(c2nc3ccccc3nc2C(C#N)C(=O)OC(C)COC)CC1 (stereo not given),-2.37% (inactive),11.6,15.8
O=C1C2ON(c3ccccc3)C(c3cccnc3)C2C(=O)N1Cc1ccccc1 (stereo not given),13.7% (inactive),-16.2,2.97
O=C(NCc1ccccc1)c1ccc(=O)[nH]n1,-5.75% (inactive),-8.23,3.79
COc1cccc(C2/C(=C(\O)c3ccc4c(c3)OCCO4)C(=O)C(=O)N2CCN(C)C)c1 (stereo not given),2.52% (inactive),-0.26,1.83
Cc1cc(Cn2ccnc2)c(C)cc1Cn1ccnc1,13.6% (inactive),11.6,3.14
Cn1c(=O)c2c3c(sc2n2c(SCC(N)=O)nnc12)CC(C(C)(C)C)CC3 (stereo not given),-4.56% (inactive),-15.8,3.87
c1ccc(OCc2nn3c(C4CCCCC4)nnc3s2)cc1,0.33% (inactive),-3.2,2.15
C=CCN=C(C)C1=C(O)CCC1=O,-21.7% (inactive),-5.99,1.55
Cc1ccc(NC(=O)Cn2nc(C)c3ccccc3c2=O)cc1,-20% (inactive),-4.94,3.28
Cc1ccc(S(=O)(=O)NC(=O)Nc2ncc3c(n2)CC(c2ccco2)CC3=O)cc1 (stereo not given),-27% (inactive),0.34,2.73
CCOc1ccc(/C(O)=C2/C(=O)C(=O)N(CCN(CC)CC)C2c2ccco2)cc1 (stereo not given),-44.4% (inactive),-11.1,3.46
Cc1ccc(-c2nnc(OCCN3CCOCC3)c3ccccc23)cc1,30.1% (inactive),10.1,3.64
CC1(C)CC(=O)C=C(NCCO)C1,25.6% (inactive),9.68,3.37
N#CC1=C(SCC(=O)c2ccc(Cl)cc2)NC2=C(C(=O)CCC2)C1c1ccco1 (stereo not given),64.2% (inactive),40,20.2
Cn1c(O)c(C=Nc2ccc(Cc3ccncc3)cc2)c(=O)n(C)c1=O,13.2% (inactive),-6.92,1.24
Cc1c(OCc2ccccc2)c(=O)ccn1Cc1ccccc1,-0.34% (inactive),-10.9,1.99
